# Measurements: publication PMC7862700, “An all-to-all approach to the identification of sequence-specific readers for epigenetic DNA modifications on cytosine”
# Key:
# Assay in all cases: DAPPL (digital affinity profiling via proximity ligation, sequencing); 10 mM Tris-HCl pH 7.5, 50 mM NaCl, 1 mM DTT, 4% glycerol, room temperature, 30 min; GST-TFs on glutathione beads, 16-mer random dsDNA library, 0.1% formaldehyde crosslink after washing; high values mean tight binding
# [1] = biological target: T1, FLI1 (Homo sapiens, UniProt Q01543 1-452); conditions: protein: recombinant; tags: N-terminal GST; dsDNA, one strand shown
# T1 sequence: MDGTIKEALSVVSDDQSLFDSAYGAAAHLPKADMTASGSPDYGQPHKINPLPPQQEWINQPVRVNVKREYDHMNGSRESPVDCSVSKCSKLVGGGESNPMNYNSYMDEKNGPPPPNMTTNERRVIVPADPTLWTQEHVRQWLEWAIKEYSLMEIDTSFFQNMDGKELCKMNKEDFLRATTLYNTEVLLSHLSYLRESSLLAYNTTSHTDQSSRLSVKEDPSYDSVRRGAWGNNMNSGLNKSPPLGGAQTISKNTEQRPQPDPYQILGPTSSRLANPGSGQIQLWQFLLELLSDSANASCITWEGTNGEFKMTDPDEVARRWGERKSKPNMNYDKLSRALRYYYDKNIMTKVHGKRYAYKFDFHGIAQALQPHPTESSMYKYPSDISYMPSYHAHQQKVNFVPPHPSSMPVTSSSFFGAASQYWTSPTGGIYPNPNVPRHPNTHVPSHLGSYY
# Method in brief: (§1)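 In yeast, human transcription factors were expressed with a GST fusion, then pulled down on glutathione beads and given DNA barcodes. Pooled with a tag-only sample, they were exposed to 200 nmole of a 16-mer random double-stranded DNA library (Tris/NaCl/DTT/glycerol buffer, room temperature, 30 min), washed, crosslinked with 0.1% formaldehyde, proximity-ligated using BsaI/T4 ligase for 1 h at 37 °C, PCR-amplified and read on an Illumina NextSeq500. Each hexamer's frequency of reads for a factor, divided by the matching frequency for the tag-only sample, gives the binding signal.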
# [2] = biological target: T2, ELK1 (Homo sapiens, UniProt P19419 1-428); conditions: protein: recombinant; tags: N-terminal GST; dsDNA, one strand shown
# T2 sequence: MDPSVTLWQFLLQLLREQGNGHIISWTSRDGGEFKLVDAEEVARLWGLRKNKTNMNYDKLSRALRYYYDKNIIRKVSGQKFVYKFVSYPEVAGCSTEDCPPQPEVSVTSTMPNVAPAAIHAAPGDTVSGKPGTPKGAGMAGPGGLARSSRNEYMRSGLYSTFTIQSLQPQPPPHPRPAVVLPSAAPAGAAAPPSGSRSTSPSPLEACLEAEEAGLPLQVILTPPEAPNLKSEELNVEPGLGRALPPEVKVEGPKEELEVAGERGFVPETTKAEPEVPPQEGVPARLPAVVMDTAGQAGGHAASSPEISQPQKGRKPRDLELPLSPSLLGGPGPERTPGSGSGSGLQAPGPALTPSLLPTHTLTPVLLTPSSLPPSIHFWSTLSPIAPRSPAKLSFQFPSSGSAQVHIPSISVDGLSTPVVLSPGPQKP
# Method in brief: as §1
# [3] = biological target: T3, GABPA (Homo sapiens, UniProt Q06546 1-454); conditions: protein: recombinant; tags: N-terminal GST; dsDNA, one strand shown
# T3 sequence: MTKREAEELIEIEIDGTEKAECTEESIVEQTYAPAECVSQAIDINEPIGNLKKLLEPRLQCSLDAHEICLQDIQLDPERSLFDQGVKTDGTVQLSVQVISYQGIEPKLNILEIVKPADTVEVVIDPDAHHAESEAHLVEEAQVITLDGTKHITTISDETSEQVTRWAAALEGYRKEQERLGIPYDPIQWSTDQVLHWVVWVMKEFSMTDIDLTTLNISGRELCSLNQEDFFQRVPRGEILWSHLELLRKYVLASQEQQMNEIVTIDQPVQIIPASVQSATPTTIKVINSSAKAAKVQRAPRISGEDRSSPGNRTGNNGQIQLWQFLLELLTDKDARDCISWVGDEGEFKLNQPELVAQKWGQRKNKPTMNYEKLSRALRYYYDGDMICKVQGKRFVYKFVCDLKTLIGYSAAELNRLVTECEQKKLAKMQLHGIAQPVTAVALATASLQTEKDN
# Method in brief: as §1
# [4] = biological target: T4, ERG (Homo sapiens, UniProt P11308 1-479); conditions: protein: recombinant; tags: N-terminal GST; dsDNA, one strand shown
# T4 sequence: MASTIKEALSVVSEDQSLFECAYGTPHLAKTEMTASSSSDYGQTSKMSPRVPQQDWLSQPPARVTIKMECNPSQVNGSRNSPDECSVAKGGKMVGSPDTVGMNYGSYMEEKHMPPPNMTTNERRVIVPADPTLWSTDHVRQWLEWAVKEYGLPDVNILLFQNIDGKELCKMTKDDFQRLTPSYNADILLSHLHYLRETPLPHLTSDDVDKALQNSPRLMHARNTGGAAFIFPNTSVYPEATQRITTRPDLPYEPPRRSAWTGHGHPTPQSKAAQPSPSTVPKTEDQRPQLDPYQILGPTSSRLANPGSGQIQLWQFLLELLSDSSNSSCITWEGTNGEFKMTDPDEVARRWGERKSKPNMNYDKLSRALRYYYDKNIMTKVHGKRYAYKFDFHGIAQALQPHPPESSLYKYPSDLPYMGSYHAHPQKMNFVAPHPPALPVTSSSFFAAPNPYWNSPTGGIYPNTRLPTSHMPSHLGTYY
# Method in brief: as §1
# [5] = biological target: ELF1 (Homo sapiens, UniProt P32519 1-619); conditions: protein: recombinant; tags: N-terminal GST; dsDNA, one strand shown
# Sequence of ELF1 (P32519 whole entry): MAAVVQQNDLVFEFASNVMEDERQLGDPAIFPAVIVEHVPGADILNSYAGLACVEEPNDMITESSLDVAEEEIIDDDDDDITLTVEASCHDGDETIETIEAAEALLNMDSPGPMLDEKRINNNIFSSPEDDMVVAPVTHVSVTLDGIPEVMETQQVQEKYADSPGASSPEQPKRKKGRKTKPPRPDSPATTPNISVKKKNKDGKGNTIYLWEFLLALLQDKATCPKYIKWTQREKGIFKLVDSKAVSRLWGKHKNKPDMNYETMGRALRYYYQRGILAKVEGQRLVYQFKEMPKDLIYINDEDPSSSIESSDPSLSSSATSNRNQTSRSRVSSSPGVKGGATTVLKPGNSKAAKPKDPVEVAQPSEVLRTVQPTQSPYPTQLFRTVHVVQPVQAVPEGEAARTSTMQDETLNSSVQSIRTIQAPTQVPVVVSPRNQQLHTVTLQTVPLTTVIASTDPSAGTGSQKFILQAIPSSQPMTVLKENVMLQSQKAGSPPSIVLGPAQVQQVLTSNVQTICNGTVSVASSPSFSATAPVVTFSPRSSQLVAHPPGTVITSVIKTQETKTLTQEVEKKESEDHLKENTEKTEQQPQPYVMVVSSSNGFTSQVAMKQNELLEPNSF
# Method in brief: as §1
# [6] = biological target: T5, EHF (Homo sapiens, UniProt Q9NZC4 1-300); conditions: protein: recombinant; tags: N-terminal GST; dsDNA, one strand shown
# T5 sequence: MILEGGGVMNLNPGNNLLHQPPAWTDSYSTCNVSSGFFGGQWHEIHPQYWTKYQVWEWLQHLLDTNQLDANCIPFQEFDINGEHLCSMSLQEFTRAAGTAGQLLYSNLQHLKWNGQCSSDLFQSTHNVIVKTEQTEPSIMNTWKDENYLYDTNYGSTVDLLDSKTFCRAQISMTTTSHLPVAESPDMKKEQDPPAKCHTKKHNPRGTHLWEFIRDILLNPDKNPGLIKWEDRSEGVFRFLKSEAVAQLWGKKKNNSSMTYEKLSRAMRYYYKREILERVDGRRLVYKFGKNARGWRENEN
# Method in brief: as §1
# [7] = biological target: SPI1 (Homo sapiens, UniProt P17947 1-270); conditions: protein: recombinant; tags: N-terminal GST; dsDNA, one strand shown
# Method in brief: as §1
# [8] = biological target: SPIB (Homo sapiens, UniProt Q01892 1-262); conditions: protein: recombinant; tags: N-terminal GST; dsDNA, one strand shown
# Sequence of SPIB (Q01892 whole entry): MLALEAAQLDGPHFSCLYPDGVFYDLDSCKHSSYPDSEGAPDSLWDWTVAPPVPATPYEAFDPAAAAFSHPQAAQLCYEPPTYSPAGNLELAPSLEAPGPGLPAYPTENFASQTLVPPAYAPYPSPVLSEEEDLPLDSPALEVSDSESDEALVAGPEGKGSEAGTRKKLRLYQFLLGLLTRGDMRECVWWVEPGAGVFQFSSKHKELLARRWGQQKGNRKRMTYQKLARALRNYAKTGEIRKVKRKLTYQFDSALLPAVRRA
# Method in brief: as §1
# [9] = biological target: T6, ELK3 (Homo sapiens, UniProt P41970 1-407); conditions: protein: recombinant; tags: N-terminal GST; dsDNA, one strand shown
# T6 sequence: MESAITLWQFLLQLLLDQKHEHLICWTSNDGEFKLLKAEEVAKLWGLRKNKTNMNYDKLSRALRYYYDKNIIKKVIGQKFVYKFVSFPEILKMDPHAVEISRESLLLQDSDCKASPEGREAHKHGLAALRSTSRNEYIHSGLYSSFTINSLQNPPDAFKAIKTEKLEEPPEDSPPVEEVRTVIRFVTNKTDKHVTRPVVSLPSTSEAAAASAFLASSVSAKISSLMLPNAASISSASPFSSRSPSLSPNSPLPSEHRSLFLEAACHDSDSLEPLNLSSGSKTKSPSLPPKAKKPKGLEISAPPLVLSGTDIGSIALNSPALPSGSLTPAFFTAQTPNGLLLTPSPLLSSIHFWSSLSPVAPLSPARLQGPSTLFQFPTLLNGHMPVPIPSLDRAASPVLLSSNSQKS
# Method in brief: as §1
# [10] = biological target: T7, FEV (Homo sapiens, UniProt Q99581 1-238); conditions: protein: recombinant; tags: N-terminal GST; dsDNA, one strand shown
# T7 sequence: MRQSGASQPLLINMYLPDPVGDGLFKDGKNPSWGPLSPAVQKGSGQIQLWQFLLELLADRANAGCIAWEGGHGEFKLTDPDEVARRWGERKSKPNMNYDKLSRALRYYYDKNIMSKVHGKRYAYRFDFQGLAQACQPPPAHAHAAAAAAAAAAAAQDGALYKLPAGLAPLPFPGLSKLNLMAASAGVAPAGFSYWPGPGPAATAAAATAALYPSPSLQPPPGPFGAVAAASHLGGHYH
# Method in brief: as §1
# [11] = biological target: ETV5 (Homo sapiens, UniProt P41161 1-510); conditions: protein: recombinant; tags: N-terminal GST; dsDNA, one strand shown
# Sequence of ETV5 (P41161 whole entry): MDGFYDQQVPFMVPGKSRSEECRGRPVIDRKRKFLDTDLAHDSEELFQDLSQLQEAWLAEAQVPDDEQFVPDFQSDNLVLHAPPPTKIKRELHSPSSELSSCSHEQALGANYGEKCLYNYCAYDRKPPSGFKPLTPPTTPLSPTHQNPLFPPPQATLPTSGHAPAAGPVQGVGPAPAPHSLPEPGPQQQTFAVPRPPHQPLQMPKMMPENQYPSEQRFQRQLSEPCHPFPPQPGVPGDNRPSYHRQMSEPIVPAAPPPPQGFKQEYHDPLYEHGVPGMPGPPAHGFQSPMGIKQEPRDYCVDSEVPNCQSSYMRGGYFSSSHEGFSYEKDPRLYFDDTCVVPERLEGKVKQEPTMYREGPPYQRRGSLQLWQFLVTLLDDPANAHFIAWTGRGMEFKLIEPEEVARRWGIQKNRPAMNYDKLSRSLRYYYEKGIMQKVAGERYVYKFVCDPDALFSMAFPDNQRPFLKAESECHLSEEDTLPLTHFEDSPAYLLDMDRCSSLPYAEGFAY
# Method in brief: as §1
# [12] = biological target: HSF1 (Homo sapiens, UniProt Q00613 1-529); conditions: protein: recombinant; tags: N-terminal GST; chain copies: 3; dsDNA, one strand shown
# Sequence of HSF1 (Q00613 whole entry): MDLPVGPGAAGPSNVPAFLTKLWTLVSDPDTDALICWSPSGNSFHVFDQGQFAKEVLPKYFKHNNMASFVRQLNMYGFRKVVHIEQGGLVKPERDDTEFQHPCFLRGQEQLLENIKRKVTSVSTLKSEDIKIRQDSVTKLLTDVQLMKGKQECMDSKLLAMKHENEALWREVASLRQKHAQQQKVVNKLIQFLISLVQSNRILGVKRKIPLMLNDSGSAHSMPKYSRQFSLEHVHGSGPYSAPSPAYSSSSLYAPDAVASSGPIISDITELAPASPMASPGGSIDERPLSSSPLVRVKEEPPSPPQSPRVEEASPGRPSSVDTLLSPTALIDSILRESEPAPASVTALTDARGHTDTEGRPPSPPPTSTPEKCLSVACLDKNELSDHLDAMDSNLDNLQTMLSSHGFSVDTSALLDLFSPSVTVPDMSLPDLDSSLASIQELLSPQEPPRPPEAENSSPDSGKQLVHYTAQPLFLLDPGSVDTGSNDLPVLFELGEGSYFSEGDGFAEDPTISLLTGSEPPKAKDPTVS
# Method in brief: as §1
# [13] = biological target: T8, SPIC (Homo sapiens, UniProt Q8N5J4 1-248); conditions: protein: recombinant; tags: N-terminal GST; dsDNA, one strand shown
# T8 sequence: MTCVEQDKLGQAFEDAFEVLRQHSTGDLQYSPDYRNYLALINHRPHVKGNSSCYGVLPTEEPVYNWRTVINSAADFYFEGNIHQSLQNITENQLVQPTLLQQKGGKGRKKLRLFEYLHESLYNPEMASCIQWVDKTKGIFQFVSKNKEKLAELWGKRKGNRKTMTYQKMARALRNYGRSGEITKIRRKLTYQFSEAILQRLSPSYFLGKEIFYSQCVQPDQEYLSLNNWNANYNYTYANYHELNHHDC
# Method in brief: as §1
# [14] = biological target: ELF4 (Homo sapiens, UniProt Q99607 1-663); conditions: protein: recombinant; tags: N-terminal GST; dsDNA, one strand shown
# Sequence of ELF4 (Q99607 whole entry): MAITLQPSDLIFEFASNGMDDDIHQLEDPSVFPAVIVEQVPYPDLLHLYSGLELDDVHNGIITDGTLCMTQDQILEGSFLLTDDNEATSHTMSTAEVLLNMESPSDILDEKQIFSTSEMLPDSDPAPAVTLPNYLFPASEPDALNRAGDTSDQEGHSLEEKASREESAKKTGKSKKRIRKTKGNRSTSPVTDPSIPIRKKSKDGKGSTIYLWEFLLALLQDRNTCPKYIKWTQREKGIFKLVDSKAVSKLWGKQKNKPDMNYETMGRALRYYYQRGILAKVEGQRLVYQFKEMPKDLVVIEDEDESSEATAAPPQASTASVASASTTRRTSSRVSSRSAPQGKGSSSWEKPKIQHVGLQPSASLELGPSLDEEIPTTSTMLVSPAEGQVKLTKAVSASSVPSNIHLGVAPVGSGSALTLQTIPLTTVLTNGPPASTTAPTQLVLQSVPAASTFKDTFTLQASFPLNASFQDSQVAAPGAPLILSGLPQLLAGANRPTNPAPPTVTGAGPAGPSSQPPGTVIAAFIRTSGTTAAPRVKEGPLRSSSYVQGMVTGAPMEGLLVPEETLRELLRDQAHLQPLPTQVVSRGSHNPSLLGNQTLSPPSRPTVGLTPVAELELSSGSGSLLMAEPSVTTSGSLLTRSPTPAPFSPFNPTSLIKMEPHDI
# Method in brief: as §1
# [15] = biological target: T9, ELK4 (Homo sapiens, UniProt P28324-2 1-405); conditions: protein: recombinant; tags: N-terminal GST; dsDNA, one strand shown
# T9 sequence: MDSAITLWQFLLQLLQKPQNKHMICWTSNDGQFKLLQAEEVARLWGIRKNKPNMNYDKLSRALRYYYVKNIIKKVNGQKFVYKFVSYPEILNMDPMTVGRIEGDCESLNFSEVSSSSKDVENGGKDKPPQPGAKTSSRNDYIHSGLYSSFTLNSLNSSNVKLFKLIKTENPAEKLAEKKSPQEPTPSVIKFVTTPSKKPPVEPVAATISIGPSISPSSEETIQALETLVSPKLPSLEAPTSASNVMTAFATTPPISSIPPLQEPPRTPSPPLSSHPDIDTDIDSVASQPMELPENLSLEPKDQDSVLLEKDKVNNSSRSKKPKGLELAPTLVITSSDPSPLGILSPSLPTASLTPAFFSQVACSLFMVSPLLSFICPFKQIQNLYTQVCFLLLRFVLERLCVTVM
# Method in brief: as §1
# [16] = biological target: T10, ETV2 (Homo sapiens, UniProt O00321 1-342); conditions: protein: recombinant; tags: N-terminal GST; dsDNA, one strand shown
# T10 sequence: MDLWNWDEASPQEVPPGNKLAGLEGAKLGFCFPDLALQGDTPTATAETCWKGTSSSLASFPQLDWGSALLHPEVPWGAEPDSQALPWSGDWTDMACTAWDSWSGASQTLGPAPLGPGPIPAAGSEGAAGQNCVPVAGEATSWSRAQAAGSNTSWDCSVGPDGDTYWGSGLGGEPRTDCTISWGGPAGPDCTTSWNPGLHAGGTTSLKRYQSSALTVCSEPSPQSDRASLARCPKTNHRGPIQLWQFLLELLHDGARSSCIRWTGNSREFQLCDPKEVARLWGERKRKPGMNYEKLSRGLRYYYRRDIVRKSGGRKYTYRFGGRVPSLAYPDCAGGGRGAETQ
# Method in brief: as §1
# [17] = biological target: T11, ELF3 (Homo sapiens, UniProt P78545 1-371); conditions: protein: recombinant; tags: N-terminal GST; dsDNA, one strand shown
# T11 sequence: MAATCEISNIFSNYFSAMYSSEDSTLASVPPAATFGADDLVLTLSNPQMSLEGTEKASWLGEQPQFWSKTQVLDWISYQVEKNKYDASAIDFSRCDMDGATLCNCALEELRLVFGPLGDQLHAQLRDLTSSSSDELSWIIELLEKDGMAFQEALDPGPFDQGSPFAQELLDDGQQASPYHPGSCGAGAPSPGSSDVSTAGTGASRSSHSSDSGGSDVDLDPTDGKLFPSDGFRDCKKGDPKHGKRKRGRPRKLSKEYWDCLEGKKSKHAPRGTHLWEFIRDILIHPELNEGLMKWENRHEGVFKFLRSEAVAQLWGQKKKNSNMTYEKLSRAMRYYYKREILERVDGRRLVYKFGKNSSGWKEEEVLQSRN
# Method in brief: as §1
# [18] = biological target: CRX (Homo sapiens, UniProt O43186 1-299); conditions: protein: recombinant; tags: N-terminal GST; dsDNA, one strand shown
# Sequence of CRX (O43186 whole entry): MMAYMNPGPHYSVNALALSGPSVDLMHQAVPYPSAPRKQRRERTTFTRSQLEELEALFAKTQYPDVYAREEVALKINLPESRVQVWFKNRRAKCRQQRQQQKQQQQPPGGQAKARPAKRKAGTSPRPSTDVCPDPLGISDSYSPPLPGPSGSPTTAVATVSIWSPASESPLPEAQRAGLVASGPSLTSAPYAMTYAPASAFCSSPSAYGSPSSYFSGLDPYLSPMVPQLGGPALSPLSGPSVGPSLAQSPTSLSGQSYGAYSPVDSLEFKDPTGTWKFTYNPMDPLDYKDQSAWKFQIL
# Method in brief: as §1
# [19] = biological target: ETV1 (Homo sapiens, UniProt P50549 1-477); conditions: protein: recombinant; tags: N-terminal GST; dsDNA, one strand shown
# Sequence of ETV1 (P50549 whole entry): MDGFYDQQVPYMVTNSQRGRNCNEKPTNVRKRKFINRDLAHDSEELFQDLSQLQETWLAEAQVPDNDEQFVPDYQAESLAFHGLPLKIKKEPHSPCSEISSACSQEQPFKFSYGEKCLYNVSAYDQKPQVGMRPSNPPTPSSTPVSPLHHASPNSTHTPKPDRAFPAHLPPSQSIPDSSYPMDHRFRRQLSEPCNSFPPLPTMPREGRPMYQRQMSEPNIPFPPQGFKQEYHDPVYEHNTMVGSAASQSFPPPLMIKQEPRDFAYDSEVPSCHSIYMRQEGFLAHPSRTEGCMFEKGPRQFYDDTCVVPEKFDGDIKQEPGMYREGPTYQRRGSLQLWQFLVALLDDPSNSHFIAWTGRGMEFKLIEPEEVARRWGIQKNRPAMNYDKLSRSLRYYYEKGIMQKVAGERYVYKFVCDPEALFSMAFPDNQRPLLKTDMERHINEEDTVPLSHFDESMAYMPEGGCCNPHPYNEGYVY
# Method in brief: as §1
sequence,measurement,setting,value
CCTGGA,binding signal,[1],"1.53 fold enrichment (6-mer frequency, TF over GST control)"
same,binding signal,[2],"1.44 fold enrichment (6-mer frequency, TF over GST control)"
same,binding signal,[3],"1.43 fold enrichment (6-mer frequency, TF over GST control)"
same,binding signal,[4],"1.45 fold enrichment (6-mer frequency, TF over GST control)"
same,binding signal,[5],"1.4 fold enrichment (6-mer frequency, TF over GST control)"
same,binding signal,[6],"1.44 fold enrichment (6-mer frequency, TF over GST control)"
same,binding signal,[7],"1.21 fold enrichment (6-mer frequency, TF over GST control)"
same,binding signal,[8],"1.5 fold enrichment (6-mer frequency, TF over GST control)"
same,binding signal,[9],"1.39 fold enrichment (6-mer frequency, TF over GST control)"
same,binding signal,[10],"1.27 fold enrichment (6-mer frequency, TF over GST control)"
same,binding signal,[11],"1.47 fold enrichment (6-mer frequency, TF over GST control)"
same,binding signal,[12],"1.77 fold enrichment (6-mer frequency, TF over GST control)"
same,binding signal,[13],"1.42 fold enrichment (6-mer frequency, TF over GST control)"
same,binding signal,[14],"1.47 fold enrichment (6-mer frequency, TF over GST control)"
same,binding signal,[15],"1.38 fold enrichment (6-mer frequency, TF over GST control)"
same,binding signal,[16],"1.51 fold enrichment (6-mer frequency, TF over GST control)"
same,binding signal,[17],"1.12 fold enrichment (6-mer frequency, TF over GST control)"
same,binding signal,[18],"1.41 fold enrichment (6-mer frequency, TF over GST control)"
same,binding signal,[19],"1.41 fold enrichment (6-mer frequency, TF over GST control)"
